The values below come from PubChem BioAssay (EPA / NIEHS).

“And” between values parts separate entries of the source, which are not always exact repeats. Equal values may be shown once. Where a structure was tested more than once in an assay, its records may differ in their call. The source made the active and inactive calls. How the source made its calls: active means hit-call score of the fitted dose curve at least 0.9, where 1 is the maximum; inactive means score below 0.9.

One may read the AC50 as the concentration giving half of the maximal activity seen.

Read-out in experiment [1]: Vascular cell adhesion molecule 1 (VCAM1), VCAM1 (gene 7412)
Kind of experiment: BSK_4H_VCAM1: BioMAP Diversity Plus: 4H Assay for Vascular cell adhesion molecule 1 (VCAM1) Biomarker Activity (AID 2283033).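 On outcome: cell-surface VCAM-1 protein measured by ELISA.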 The following applies: primary human endothelial cells (HUVEC); actives raise or lower the signal. The method in brief:
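HUVEC, 24 h post-dose; VCAM-1 by ELISA. Bidirectional curve fit vs DMSO baseline. Parallel SRB total-protein stain (0.1% SRB after 10% TCA fixation, 560 nm) for cytotoxicity.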

Read-out in experiment [2]: Interferon-gamma inducible Protein 10 (IP10), CXCL10 (gene 3627)
The experiment is described as follows: BSK_BE3C_IP10: BioMAP Diversity Plus: BE3C Assay for Interferon-gamma inducible Protein 10 (IP10) Biomarker Activity (AID 2283034). The following applies: primary human bronchial epithelial cells; actives raise or lower the signal. Summed up:
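ELISA readout of IP-10 in BE3C system: primary human bronchial epithelial cells, 24 h post-dosing; bidirectional curve fit vs DMSO baseline.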

Read-out in experiment [3]: Monokine induced gamma interferon (MIG), CXCL9 (gene 4283)
The experiment is described as follows: BSK_BE3C_MIG: BioMAP Diversity Plus: BE3C Assay for Monokine induced gamma interferon (MIG) Biomarker Activity (AID 2283035).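 On outcome: MIG protein measured by ELISA in BE3C cultures after 24 h of dosing.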 The settings on record: primary human bronchial epithelial cells; actives raise or lower the signal. Summed up: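 Dose cells (human primary bronchial epithelial), incubate 24 h, quantify MIG by ELISA, then fit concentration–response in both directions relative to DMSO control.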

Read-out in experiment [4]: Plasminogen activator inhibitor-1 (PAI1), SERPINE1 (gene 5054)
Kind of experiment: BSK_BE3C_PAI1: BioMAP Diversity Plus: BE3C Assay for Plasminogen activator inhibitor-1 (PAI1) Biomarker Activity (AID 2283037). The following applies: primary human bronchial epithelial cells; actives raise or lower the signal. The method in brief:
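ELISA read-out of PAI-1 from human bronchial epithelial primary cells, 24 h post-dosing; bidirectional curve fit vs DMSO baseline, gain or loss of signal scored.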

Read-out in experiment [5]: urokinase plasminogen activator (uPA), PLAU (gene 5328)
Kind of experiment: BSK_BE3C_uPA: BioMAP Diversity Plus: BE3C Assay for urokinase plasminogen activator (uPA) Biomarker Activity (AID 2283038).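 On outcome: uPA protein level quantified by ELISA in cell cultures; uPA read one day after compound addition.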 The following applies: primary human bronchial epithelial cells; actives raise or lower the signal. Summed up: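 Using confluent primary human lung bronchial epithelial cultures, we dosed chemicals, waited 24 h, then ran a uPA ELISA, fitting bidirectionally against DMSO.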

Read-out in experiment [6]: Urokinase-type plasminogen activator receptor (uPAR), PLAUR (gene 5329)
The experiment is described as follows: BSK_BE3C_uPAR: BioMAP Diversity Plus: BE3C Assay for Urokinase-type plasminogen activator receptor (uPAR) Biomarker Activity (AID 2283039).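 On outcome: uPAR protein level measured by ELISA on the cells; cells exposed to compound for one day before measurement.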 The following applies: primary human bronchial epithelial cells; actives raise or lower the signal. Summed up: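 ELISA readout of uPAR on human lung primary bronchial epithelial cells, 24 h post-dosing. Bidirectional curve fit relative to DMSO vehicle baseline; gain or loss of signal both scored.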

Read-out in experiment [7]: Interleukin-6 (IL6), IL6 (gene 3569)
The experiment is described as follows: BSK_CASM3C_IL6: BioMAP Diversity Plus: CASM3C Assay for Interleukin-6 (IL6) Biomarker Activity for (AID 2283040). The settings on record: primary human coronary artery smooth muscle cells; actives raise or lower the signal.

Read-out in experiment [8]: Tissue plasminogen activator (tPA), PLAT (gene 5327)
Kind of experiment: BSK_BE3C_tPA: BioMAP Diversity Plus: BE3C Assay for Tissue plasminogen activator (tPA) Biomarker Activity (AID 2283041).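 On outcome: tPA level quantified by ELISA one day after compound addition.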 The settings on record: primary human bronchial epithelial cells; actives raise or lower the signal. The method in brief: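 ELISA read-out of tPA on human primary bronchial epithelial cells, 24 h post-dosing; bidirectional fit vs DMSO negative control/baseline.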

Read-out in experiment [9]: Interleukin-8 (IL8), CXCL8 (gene 3576)
The experiment is described as follows: BSK_CASM3C_IL8: BioMAP Diversity Plus: CASM3C Assay for Interleukin-8 (IL8) Biomarker Activity (AID 2283042).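 Further: IL-8 protein level quantified by ELISA.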 The following applies: primary human coronary artery smooth muscle cells; actives raise or lower the signal.

Read-out in experiment [10]: Human Leukocyte Antigen - DR isotype (HLADR), HLA-DRA (gene 3122)
Kind of experiment: BSK_CASM3C_HLADR: BioMAP Diversity Plus: CASM3C Assay for Human Leukocyte Antigen - DR isotype (HLADR) Biomarker Activity (AID 2283043).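 Further: cell-surface HLA-DR protein level quantified by ELISA.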 The settings on record: primary human coronary artery smooth muscle cells; actives raise or lower the signal.

Read-out in experiment [11]: Macrophage colony-stimulating factor (MCSF), CSF1 (gene 1435)
The experiment is described as follows: BSK_CASM3C_MCSF: BioMAP Diversity Plus: CASM3C Assay for Macrophage colony-stimulating factor (MCSF) Biomarker Activity (AID 2283044).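 Further: M-CSF protein amount quantified by ELISA after 24 h exposure.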 The following applies: primary human coronary artery smooth muscle cells; actives raise or lower the signal.

Read-out in experiment [12]: Low-density lipoprotein receptor (LDLR), LDLR (gene 3949)
The experiment is described as follows: BSK_CASM3C_LDLR: BioMAP Diversity Plus: CASM3C Assay for Low-density lipoprotein receptor (LDLR) Biomarker Activity (AID 2283045).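 Further: LDLR protein level on the cell surface quantified by ELISA.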 The following applies: primary human coronary artery smooth muscle cells; actives raise or lower the signal.

Read-out in experiment [13]: Monocyte Chemoattractant Protein-1 (MCP1), CCL2 (gene 6347)
Kind of experiment: BSK_CASM3C_MCP1: BioMAP Diversity Plus: CASM3C Assay for Monocyte Chemoattractant Protein-1 (MCP1) Biomarker Activity (AID 2283046).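 Further: MCP-1 level quantified by ELISA 24 h after dosing.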 The settings on record: primary human coronary artery smooth muscle cells; actives raise or lower the signal.

The nature of experiment [14]: BSK_CASM3C_Proliferation: Cell Proliferation Assessment in the BioMAP Diversity Plus: CASM3C Assay (AID 2283047).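 Further: sulforhodamine B total protein stain as relative cell number at 560 nm; sub-confluent cells exposed 48 h before staining; fitted both ways against DMSO so gain or loss of cell number.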 The settings on record: primary human coronary artery smooth muscle cells.
Read-out in experiment [15]: Monokine induced gamma interferon (MIG), CXCL9 (gene 4283)
The experiment is described as follows: BSK_CASM3C_MIG: BioMAP Diversity Plus: CASM3C Assay for Monokine induced gamma interferon (MIG) Biomarker Activity (AID 2283048).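 Further: MIG protein level measured by ELISA.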 The settings on record: primary human coronary artery smooth muscle cells; actives raise or lower the signal.

Read-out in experiment [16]: serum amyloid A (SAA), SAA1 (gene 6288)
Kind of experiment: BSK_CASM3C_SAA: BioMAP Diversity Plus: CASM3C Assay for serum amyloid A (SAA) Biomarker Activity (AID 2283049).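 Further: SAA protein level quantified by ELISA.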 The following applies: primary human coronary artery smooth muscle cells; actives raise or lower the signal.

Experiment [17] is described as follows: BSK_CASM3C_SRB: Viability Assessment in the BioMAP Diversity Plus: CASM3C Assay (AID 2283050).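 Further: total protein by SRB staining as cytotoxicity measure in parallel cultures; cells exposed to compound for 24 h.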 The settings on record: primary human coronary artery smooth muscle cells.
Read-out in experiment [18]: Thrombomodulin, THBD (gene 7056)
Kind of experiment: BSK_CASM3C_Thrombomodulin: BioMAP Diversity Plus: CASM3C Assay for Thrombomodulin Biomarker Activity (AID 2283051).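 Further: thrombomodulin protein level measured by ELISA 24 h after dosing.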 The settings on record: primary human coronary artery smooth muscle cells; actives raise or lower the signal.

Read-out in experiment [19]: Tissue Factor, F3 (gene 2152)
The experiment is described as follows: BSK_CASM3C_TissueFactor: BioMAP Diversity Plus: CASM3C Assay for Tissue Factor Biomarker Activity (AID 2283052).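 Further: cell surface tissue factor protein level read by ELISA.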 The settings on record: primary human coronary artery smooth muscle cells; actives raise or lower the signal.

Read-out in experiment [20]: Transforming growth factor beta 1 (TGFb1), TGFB1 (gene 7040)
The experiment is described as follows: BSK_BE3C_TGFb1: BioMAP Diversity Plus: BE3C Assay for Transforming growth factor beta 1 (TGFb1) Biomarker Activity (AID 2283036;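 further: TGF-b1 protein level measured by ELISA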). The following applies: primary human bronchial epithelial cells; actives raise or lower the signal. Summed up:
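Read-out: ELISA for TGF-b1 in primary human bronchial epithelial cultures, 24 h post-dose. Bidirectional curve fitting vs DMSO control; gain or loss of signal both scored.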

For `Oc1c(Cl)cc(Cl)cc1Sc1cc(Cl)cc(Cl)c1O`, the AC50 in experiment [1] is 12.8 µM (active); in experiment [2], 4.76 µM (active); in experiment [3], 6.66 µM (active) and 7.75 µM (active); in [4] it was 4.59 µM (active); in experiment [5] it was 5.33 µM (active) and 5.44 µM (active); in experiment [6], 1.8 µM (active) and 1.83 µM (active). Further, the AC50 was 4.32 µM (active) and 3.03 µM (active) in experiment [8]; 9.1 µM (active) and 7.2 µM (active) in [10]; 12.6 µM (active) and 11.8 µM (active) in experiment [11]; 15.8 µM (active) and 12.1 µM (active) in experiment [14]; 20.2 µM (active) and 26.6 µM (active) in [15]; 20 µM (active) in [16]. Moreover, the half-maximal activity concentration (AC50) in experiment [17] is 17.1 µM (active); in experiment [18], 12.8 µM (active) and 12.6 µM (active). Also, the outcome in experiment [7], in experiment [9], in experiment [12], in [13], in experiment [16] and in [19] was inactive.
As to `CN(CCO)S(=O)(=O)C(F)(F)C(F)(F)C(F)(F)C(F)(F)C(F)(F)C(F)(F)C(F)(F)C(F)(F)F`, the result in [1], in experiment [2], in experiment [3], in [4], in experiment [5] and in [6] was inactive. Also, the outcome in experiment [7], in experiment [8], in experiment [9], in [10], in [11] and in experiment [12] was inactive. The result in experiment [13], in experiment [14], in [15], in experiment [16], in experiment [17] and in experiment [18] was inactive. In addition, the outcome in experiment [19] was inactive. Further, the AC50 in experiment [15] is 29.3 nM (active).
On to `COc1cccc(O)c1`, for which the result in [1], in experiment [2], in experiment [3], in [20], in experiment [4] and in experiment [5] was inactive. Besides, the outcome in [6], in experiment [7], in experiment [8], in [9], in [10] and in experiment [11] was inactive. Further, the outcome in experiment [12], in experiment [13], in experiment [14], in [15], in experiment [16] and in [17] was inactive. Besides, the result in experiment [18] and in experiment [19] was inactive.
As to `OCC(CO)(CBr)CBr`, the result in [1], in [2], in [3], in [20], in experiment [4] and in [5] was inactive. The result in experiment [6], in experiment [7], in experiment [8], in experiment [9], in [10] and in experiment [11] was inactive. The outcome in experiment [12], in [13], in [14], in [15], in experiment [16] and in experiment [17] was inactive. Also, the result in experiment [18] and in [19] was inactive.
Consider `O=C1c2ccc(O)c(O)c2C(=O)c2c(O)ccc(O)c21`, for which the result in experiment [1], in experiment [2], in [3], in experiment [20], in experiment [4] and in experiment [5] was inactive. Besides, the result in experiment [6], in experiment [7], in [8], in [9], in experiment [10] and in experiment [11] was inactive. The result in [12], in [13], in [15], in [16], in experiment [17] and in experiment [18] was inactive. The result in [19] was inactive. For the same compound, the concentration at half-maximal activity (AC50) in experiment [14] was 4.1 nM (active).
`O=C(CC(=O)C(F)(F)C(F)(F)C(F)(F)F)c1cccs1`: the AC50 is 27.6 µM (active) and 31 µM (active) in experiment [1]; 19.5 µM (active) and 18.9 µM (active) in experiment [2]; 24.6 µM (active) and 42 µM (active) in experiment [3]; 10.9 µM (active) and 10 µM (active) in [4]; 47.4 µM (active) and 46 µM (active) in [5]; 45.6 µM (active) in experiment [6]. Further, the AC50 in experiment [7] is 38.1 µM (active) and 20.8 µM (active); in experiment [8], 22.3 µM (active) and 20.7 µM (active); in experiment [10], 47.3 µM (active) and 50.5 µM (active); in experiment [11], 45.2 µM (active) and 48.9 µM (active); in experiment [12] it was 40.2 µM (active) and 32.8 µM (active); in experiment [13], 45.5 µM (active) and 45.9 µM (active). Further, the AC50 is 30 µM (active) and 24.6 µM (active) in experiment [14]; 42 µM (active) and 50.2 µM (active) in experiment [15]; 41.2 µM (active) and 43.4 µM (active) in experiment [16]; 45.6 µM (active) and 44.6 µM (active) in experiment [17]; 54.4 µM (active) in [18]. Besides, the result in experiment [9], in experiment [18] and in experiment [19] was inactive.
